Measured values: PubChem BioAssay (Tox21)
Inconclusive results are not listed. Unmarked numbers belong to inactive results. Calls of active or inactive are those of the source. Calls come from the whole dose curve; as a rule, active = well fitted cell-killing curve with a large enough effect in the repeat runs; inconclusive = weak or mixed curves; inactive = flat fitted curve, though single readings scatter.

assay: qHTS RealTime-Glo MT Cell Viability Assay in HepG2 cells - 24 hour (AID 1224867); conditions: RealTime-Glo luminescence; series mostly up to 76.8 µM; activity change, negative = cytotoxicity: at the top concentration; note: nearly all actives have a fitted effect of over 50% in size
From the text: U.S. Tox21 Program National Center for Advancing Translational Sciences [NCATS] NIH Chemical Genomics Center [NCGC] U.S. Environmental Protection Agency [EPA] National Institutes of Environmental Health Sciences [NIEHS] National Toxicology Program [NTP] U.S. Food and Drug Administration [FDA] Tox21 Assay Overview: Measure of cell viability is critical in the cell-base assay. Analysis of cell viability is necessary for the characterization of cell responses to cytotoxic drugs and environmental stress. A RealTime-Glo MT Cell Viability Assay to monitor cell viability in real time of continues cell culture during 40 hours of compound treatment was used to screen Tox21 10K library compounds in HepG2 cells. The RealTime-Glo MT Cell Viability Assay is a nonlytic, homogeneous, bioluminescent method to measure cell viability in real time using a simple, plate-based method. The assay involves adding NanoLuc luciferase and a cell-permeant prosubstrate to cells in culture. Viable cells reduce the proprietary prosubstrate to generate a substrate for NanoLuc luciferase. This substrate diffuses from cells into the surrounding culture medium, where it is rapidly used by the NanoLuc Enzyme to produce a luminescent signal. The signal correlates with the number of viable cells, making the assay well suited for cytotoxicity studies.
Tox21 Assay Protocol Summary: The mixture of HepG2 cell suspension and reagents were dispensed at 600cells/6 ul/well in 1536-well tissue culture treated black solid bottom plates using a Multidrop dispenser. After the assay plates were incubated at a 37 C/5% CO2 incubator for 5 hours, 23 nL of compounds dissolved in DMSO, positive and negative controls was transferred to the assay plate by a pintool work station. The plates were incubated at 37 C for 40 hours. The luminescence intensity were measured at 0h, 8h, 16h, 24h, 32h and 40h time points using ViewLux plate reader during compound treatment.
% is set by controls: 0 for no effect and ±100 for the full control effect; potency is the fitted concentration of half-maximal effect.

| Compound | activity change, negative = cytotoxicity | Potency |
| --- | --- | --- |
| C/C(=C(\CCOP(=O)(O)O)SC(=O)c1ccccc1)N(C=O)Cc1cnc(C)nc1N | 1.32% [at 6.97 µM] |  |
| C=CC(=O)OCCOCCOCCOCCOC(=O)C=C |  | 43.2 µM (active) |
| Cc1nn(C)c(Oc2ccccc2)c1/C=N/OCc1ccc(C(=O)OC(C)(C)C)cc1 | -19.6% |  |
| C#Cc1cccc(Nc2ncnc3cc(OCCOC)c(OCCOC)cc23)c1 | -14.7% [at 35.3 µM] |  |
| O=[N+]([O-])c1cccc(S(=O)(=O)O)c1 | -17.1% |  |
| CCCCCCCC/C=C\CCCCCCCC(=O)OCC | -2.7% |  |
| CCCCOC(=O)CCCCCCCC(=O)OCCCC | 1.07% |  |
| CCN(CC)CCNc1ccc(CNC=O)c2sc3ccc(OC)cc3c(=O)c12 |  | 21.9 µM (active) |
| CC1=CC[C@H](C(C)C)C=C1 | -0.445% |  |
| CC(=O)[O][Al] | 0.337% |  |
| CN1CCN(C(c2ccccc2)c2ccccc2)CC1 | 2.78% [at 35.3 µM] |  |
| CC1(c2ccccc2)OC(C(=O)O)=CC1=O (stereo not given) | 1.17% [at 35.3 µM] |  |
| CNC(=O)CN(CCN(CCN(CC(=O)[O-])CC(=O)NC)CC(=O)[O-])CC(=O)[O-].O.[Gd+3] | 1.38% [at 35.3 µM] |  |
| NCC(=O)O | 3.17% [at 15.8 µM] |  |
| CC(=O)c1cccc([N+](=O)[O-])c1 | -1.34% |  |
| CC(COCCO)OCCO (stereo not given) | 1.8% |  |
| C[C@H]1C[C@H]2[C@@H]3CCC4=CC(=O)C=C[C@]4(C)[C@@]3(Cl)[C@@H](O)C[C@]2(C)[C@@]1(O)C(=O)CO | -16.9% [at 35.3 µM] |  |
| CCN(CC)CCOC(=O)C(Cc1cccc2ccccc12)CC1CCCO1 (stereo not given) | -4.63% [at 35.3 µM] |  |
| COc1cc(Cl)ccc1Oc1ccc(Cl)cc1Cl | -4.32% |  |
| Clc1ccc(Cn2c(CN3CCCC3)nc3ccccc32)cc1 | -23.7% [at 35.3 µM] |  |

| Compound | activity change, negative = cytotoxicity | Potency |
| --- | --- | --- |
| CC1=CC=C(C(C)C)CC1 | 3.45% |  |
| O=C(NCCO[N+](=O)[O-])c1cccnc1 | 4.95% [at 35.3 µM] |  |
| CCC(C)c1cc(C(C)(C)C)c(O)c(C(C)(C)C)c1 (stereo not given) | 2.16% |  |
| CC(C)(CO)[N+](=O)[O-] | -0.488% |  |
| CCCCC(=O)OCC(=O)[C@H]1[C@H](C)C[C@H]2[C@@H]3C[C@H](F)C4=CC(=O)C=C[C@]4(C)[C@@]3(F)[C@@H](O)C[C@@]21C | -8.6% [at 35.3 µM] |  |
| O=C(O)C(S)C(S)C(=O)O (stereo not given) | 2.1% [at 35.3 µM] |  |
| CCn1cc(C(=O)O)c(=O)c2cnc(N3CCNCC3)nc21 | 0.0379% [at 35.3 µM] |  |
| O=C(O)CNCC(=O)O | 0.0678% [at 6.97 µM] |  |
| CC(CSC(=O)c1ccccc1)C(=O)N1C[C@@H](Sc2ccccc2)C[C@H]1C(=O)O (stereo not given in full) | 3.68% [at 15.8 µM] |  |
| Nc1ccc([N+](=O)[O-])c(C(F)(F)F)c1 | 1.11% [at 35.3 µM] |  |
| NS(=O)(=O)c1ccc(N2CCCCS2(=O)=O)cc1 | 0.688% [at 35.3 µM] |  |
| CCOC(=O)NCCOc1ccc(Oc2ccccc2)cc1 | -18.8% |  |
| Cc1ccc(C(C)OC(=O)C2(C)CCC(C(=O)O)C2(C)C)cc1 (stereo not given) | 0.0255% [at 35.3 µM] |  |
| CC(C)OC(=O)C(C)N(C(=O)c1ccccc1)c1ccc(F)c(Cl)c1 (stereo not given) | -16% |  |
| c1ccc(CNCCNCc2ccccc2)cc1 | 0.373% [at 35.3 µM] |  |
| O=S(c1cc(Cl)cc(Cl)c1O)c1cc(Cl)cc(Cl)c1O | 0.126% [at 35.3 µM] |  |
| Nc1ccccc1S(=O)(=O)c1ccccc1 | -0.33% |  |
| CCCCNc1ccc(C(=O)OCCOCCOCCOCCOCCOCCOCCOCCOCCOC)cc1 | 0.304% [at 35.3 µM] |  |
| C[N+](C)(C)CCOC(=O)CCC(=O)OCC[N+](C)(C)C | 2.81% [at 35.3 µM] |  |
| CCOC(=O)C(=O)CCc1ccccc1 | 2.56% [at 35.3 µM] |  |
